Data published in PubChem BioAssay (NCI).
“And” between values parts separate entries of the source, which are not always exact repeats. Equal entries are not always repeated. The panel holds about 83,000 compounds, 20% with a hit somewhere; the sample as a whole holds those more often.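 Growth was measured after 48 h exposure to one concentration of compound in 96-well plates. Values under 10 count as active.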 The source made the active and inactive calls.

Each compound was assayed on MCF7 breast (assay: NCI-60 one-dose screen, 48 h (100 = growth as untreated, 0 = no growth, -100 = all killed)). Conditions: 10 µM unless noted.

SMILES | growth
N#Cc1cc(-c2ccc3ncnc(N4CCc5cc(F)c(Cl)cc54)c3c2)cnc1N | 4.81% (active)
Cn1cc(Nc2ncnc(-c3ccc(N4CCCC4)c(C#N)c3)n2)cn1 | 66.5% (inactive)
CN(C)CCCc1ccc(Nc2cnn(C)c(=O)c2Cl)cc1 | 80.8% (inactive)
O=Cc1cncc(-c2ccc3ncnc(N4CCc5cc(F)c(Cl)cc54)c3c2)c1 | 1.77% (active)
N#CC1=C(c2cccs2)Nc2c(c(-c3ccccc3)nn2-c2ccccc2)C12C(=O)Nc1ccccc12 (stereo not drawn) | 31.4% (inactive)
O=C(CSc1nc2sc3c(c2c(=O)n1-c1ccc(Cl)cc1)CCCC3)NNC(=O)c1ccc(F)cc1 | 61.9% (inactive)
COc1ccc(-c2cc(-c3cc(OC)c(OC)c(OC)c3)[nH]c(=O)c2C#N)cc1 | 86.2% (inactive)
CC(=O)Nc1cccc(-n2c(COc3ccc(Br)cc3)nc3ccccc32)c1 | 82.3% (inactive) and 97.2% (inactive)
Cc1cc(Cl)ccc1NC(=O)Nc1ccc(-c2ccc3c(c2)NC(=O)/C3=C\c2ccc[nH]2)cc1 | 18.7% (inactive)
Nc1cc(-c2c[nH]c3ccc(Br)cc23)nc2cc(-c3c[nH]c4ccccc34)nn12 | -66.8% (active)
CCc1ccc(SC2c3cc(OC)ccc3Oc3nc(N)c(C#N)c(N)c32)cc1 (stereo not drawn) | -45.4% (active)
COc1ccc(C(=O)NNC(=O)CSc2nc3sc4c(c3c(=O)n2-c2ccc(Cl)cc2)CCCC4)cc1 | 63.5% (inactive)
CNc1nc2ccccc2n2c(-c3ccc(O)c(O)c3)cnc12 | 4.34% (active)
CN(CCSSCCN1CCOCC1)C(=O)Oc1cc2c(c3ccccc13)[C@H](CCl)CN2C(=O)c1cc2cc(OCCCN3CCC3)ccc2[nH]1 | -60.8% (active)
Cn1cc(-c2cc(N)n3nc(-c4c[nH]c5ccc(F)cc45)cc3n2)c2cccnc21 | -53.8% (active)
O=C(Cn1c(-c2ccccc2)nc2ccccc21)N=Nc1c(O)[nH]c2ccc(Br)cc12 | -18.6% (active)
O=C(NN1C(=O)/C(=C/C=C/c2ccc([N+](=O)[O-])o2)SC1=S)c1ccncc1 | -53.4% (active)
CCCCCCCCCc1ccc(C(=O)Nc2cc(C)ccc2C(=O)OC)cc1 | 91.2% (inactive)
COc1ccc(N=Nc2c(N)nn3c(-c4ccc([N+](=O)[O-])cc4)ccnc23)cc1 | 95.3% (inactive)

SMILES | growth
COc1ccc2[nH]c(O)c(N=Nc3nc(-c4ccc(Cl)cc4)cs3)c2c1 | -19% (active)
C[C@@H](Nc1c(C#N)cnc2ccc(-c3cnc4[nH]ncc4c3)cc12)c1ccccc1 | -27.9% (active)
CS(=O)(=O)Nc1cccc(-n2c(COc3ccc(OC(F)(F)F)cc3)nc3ccccc32)c1 | 65.6% (inactive) and 102% (inactive)
Cc1cc(C(NC(=O)CCCCCNc2cccc3c2C(=O)N(C2CCC(=O)CC2=O)C3=O)c2cccc(N(C)C)c2)c(O)c2ncccc12 (stereo not drawn) | 10.9% (inactive)
COc1ccc(S(=O)(=O)Nc2ccc(-c3ccc4c(c3)NC(=O)/C4=C\c3ccc[nH]3)cc2)cc1OC | -39% (active)
COc1ccc(-c2nc3ccccc3n2CC(=O)N=Nc2c(O)[nH]c3ccc(OC)cc23)cc1 | 58.1% (inactive)
Cc1ccc(C(C(=O)NC2CCCCC2)N(Cc2ccccc2Cl)C(=O)c2ccc(CN3CCOCC3)o2)o1 (stereo not drawn) | 95.3% (inactive)
COc1ccc(N=Nc2c(N)nn3c(-c4ccc(OC)c(OC)c4)ccnc23)cc1 | 84.9% (inactive)
Cc1ccc(Cl)cc1NC(=O)N/C(N)=N/c1nc2ccccc2s1 | 4.25% (active)
N#Cc1cc(-c2ccnc(Nc3ccc(N4CCN(C5COC5)CC4)cc3)n2)ccc1N1CCCC1 | 85.8% (inactive)
COc1ccc(-c2nc3ccc(-c4nnc(SCC(=O)Nc5ccc(/C(C)=N\O)cc5)o4)cc3[nH]2)cc1 | 37% (inactive)
O=C1/C(=C/c2cnc(-c3ccccc3)s2)SC(=S)N1Cc1ccc2c(c1)OCO2 | 59.3% (inactive)
Cc1nn(-c2ccccc2)c2ncn(CC(=O)N/N=C/c3ccccc3O)c(=O)c12 | 16.3% (inactive)
COc1ccc(C2=NN(C(=O)[C@H]3[C@@H](c4ccco4)c4sc(=O)[nH]c4S[C@@H]3C)C(c3ccc4ccccc4c3)C2)cc1 (stereo partly drawn) | 13.1% (inactive)
CCc1ccccc1NC(=O)N/C(N)=N/c1nc2ccccc2s1 | 11% (inactive)
O=C(Nc1ccc(Cl)c(C(F)(F)F)c1)N1CCN(c2cc(-c3cn(-c4ccccc4)nc3-c3cccc(O)c3)ccn2)CC1 | -22.2% (active)
NC(=O)c1ccc(-c2ccc3ncnc(N4CCc5cc(F)c(Cl)cc54)c3c2)cn1 | 37.7% (inactive)
COc1cc2cc(C(=O)N3C[C@@H](CCl)c4c3cc(OC(=O)N(CCC(=O)N3CCN(C)CC3)[C@H]3CCSSC3)c3ccccc43)[nH]c2c(OC)c1OC | -79.9% (active)
COc1ccc2[nH]c(=O)c(CSc3ccccc3Nc3nccc(-c4ccc5c(c4)OCO5)n3)cc2c1 | 68.2% (inactive)
